Assay outcomes: PubChem, The Scripps Research Institute Molecular Screening Center
PP5 primary = PP5 phosphatase inhibitors, primary screen, biochemical, fluorescence. purified PP5c, OMFP substrate fluorescence. inhibition, % at 6.7 µM. 320,000 compounds, 0.18% hits;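 active means inhibition above the campaign's mean inhibition across all tested compounds plus 3 SD, cut at about 9.5% in these data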
Target sequence (P53041 whole entry, looked up): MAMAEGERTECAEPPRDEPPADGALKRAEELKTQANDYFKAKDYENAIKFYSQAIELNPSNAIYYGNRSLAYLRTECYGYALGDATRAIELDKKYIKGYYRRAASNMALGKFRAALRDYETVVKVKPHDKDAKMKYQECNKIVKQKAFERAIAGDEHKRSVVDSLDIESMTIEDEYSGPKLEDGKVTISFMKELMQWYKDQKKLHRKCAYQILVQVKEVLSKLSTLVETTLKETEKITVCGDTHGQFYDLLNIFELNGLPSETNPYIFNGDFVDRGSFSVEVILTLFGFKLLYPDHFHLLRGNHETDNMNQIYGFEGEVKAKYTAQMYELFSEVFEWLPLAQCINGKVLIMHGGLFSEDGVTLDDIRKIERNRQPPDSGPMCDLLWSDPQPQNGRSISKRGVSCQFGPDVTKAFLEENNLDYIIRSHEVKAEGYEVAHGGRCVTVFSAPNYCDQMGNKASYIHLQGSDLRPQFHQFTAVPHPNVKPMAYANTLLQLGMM
LYPLA2 inh = LYPLA2 inhibitors, primary screen, counter-screen for PME1 inhibitor project, biochemical, fluorescence polarization, FP-Rh probe ABPP. Acyl-protein thioesterase 2 (Homo sapiens), O95372. recombinant LYPLA2. inhibition, % at 5.9 µM. 320,000 compounds, 0.38% hits;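 active means inhibition above the screen-wide mean plus 3 SD, limit set per campaign, cut at about 26% in these data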
PP1 inh = PP1-alpha phosphatase inhibitors, primary screen, counter-screen for PP5 inhibitor project, biochemical, fluorescence, OMFP substrate, single point; Serine/threonine-protein phosphatase PP1-alpha catalytic subunit (Homo sapiens), P62136; purified PP1alpha; inhibition, % at 6.7 µM; 320,000 compounds, 0.9% hits;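 active means inhibition above the mean inhibition of all tested compounds plus 3 SD, computed separately for each screening campaign, cut at about 15% in these data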
PME-1 primary = PME-1 inhibitors via competitive probe labeling, primary screen, biochemical, fluorescence polarization, FP-Rh probe, HTS; Protein phosphatase methylesterase 1 (Homo sapiens), Q9Y570; recombinant PME-1; 320,000 compounds, 0.53% hits; inhibition, % at 5.9 µM;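 active means inhibition above the campaign mean of all compounds plus 3 SD, cut at about 26% in these data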;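 further: competitive labeling of PME-1 active site by serine hydrolase directed probe; inhibitors block probe labeling so polarization falls and inhibition rises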
Fam108B inh = mouse Fam108B serine hydrolase inhibitors, primary screen, counter-screen for RBBP9 inhibitor project, biochemical, fluorescence polarization. recombinant Fam108B, FP-Rh probe fluorescence polarization. inhibition, % at 9.51 µM. 300,000 compounds, 0.33% hits. AID 1947, 2009;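 active means inhibition above the screen mean inhibition plus 3 SD, computed separately per campaign, cut at about 18% in these data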;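 further: inhibitors lower polarization as less probe binds the enzyme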
LYPLA1 inh = LYPLA1 inhibitors, primary screen, counter-screen for PME1 inhibitor project, biochemical, fluorescence polarization, FP-Rh probe ABPP. Acyl-protein thioesterase 1 (Homo sapiens), O75608. inhibition, % at 5.9 µM. 320,000 compounds, 0.16% hits. recombinant LYPLA1;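 active means inhibition above the mean of all tested compounds plus 3 SD, set per campaign, cut at about 14% in these data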;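 further: inhibitors block serine hydrolase probe labeling of LYPLA1 so polarization falls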
PP1 confirm = PP1 phosphatase inhibitors, confirmation, biochemical, fluorescence, OMFP substrate, triplicate; inhibition, % at 6.7 µM; purified PP1alpha; 1,900 compounds, 52% hits; shares compounds with PP1 inh;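 active means mean PP1 inhibition above a set limit taken from the earlier primary screen, cut at about 15% in these data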
PP5 inh counter = PP5 phosphatase inhibition by PP1 hits, confirmation, counter-screen for PP1 inhibitor project, biochemical, fluorescence, triplicate. inhibition, % at 6.7 µM. shares compounds with PP1 inh. 1,900 compounds, 4% hits. purified PP5c, OMFP fluorescence;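 active means mean PP5 inhibition over triplicate wells above about 9.5% taken from the earlier PP1 screen, limit read from the data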
A number is an active result; – = inactive; · = no result shown. Only some compounds are listed: those with a hit (about 1.8% of all), similar ones and a draw of the others.

SMILES	PP5 primary	LYPLA2 inh	PP1 inh	PME-1 primary	Fam108B inh	LYPLA1 inh	PP1 confirm	PP5 inh counter
CCOC(=O)C1=C(O)C(=O)N(c2ccc(S(N)(=O)=O)cc2)C1c1ccc(Br)cc1 (stereo unspecified)	–	–	21	–	–	–	–	–
Cc1cc(Br)ccc1NC(=O)CN(C)C(=O)c1ccc2ccccc2n1	–	–	–	–	·	–	·	·
CCCNC(=O)c1ccc(N2CCC3(CC2)CC(c2ccccc2)=NO3)c(N)c1	–	–	–	–	–	–	·	·
O=C(CSc1nnc(-c2ccccc2O)o1)Oc1ccc(OCc2ccccc2)cc1	–	–	24	–	–	–	30	–
CC(C)C[C@H](NC(=O)c1nc[nH]c1C(=O)NCCCCCNC(=O)OC(C)(C)C)C(=O)OC(C)(C)C	9.9	–	16.3	–	–	–	–	–
C=CCn1c(C)cc(C(=O)CSc2nnc(NC(C)C)s2)c1C	–	–	–	–	–	–	·	·
O=C(Cc1cccc(F)c1F)NC1CCCN(Cc2ccc(Cl)cc2)C1 (stereo unspecified)	–	–	–	–	–	–	·	·
O=C(COc1ccc(Cl)cc1)NCCS(=O)(=O)N1CCN(c2ccccc2F)CC1	–	–	–	–	–	–	·	·
O=C(NC1CCCC1)c1ccc2nc(-c3ccco3)c(-c3ccco3)nc2c1	–	–	18.9	–	–	–	–	–
O=C(Cc1ccc(Cl)cc1Cl)Nc1ccc(OC(F)F)c(Cl)c1	–	–	–	–	–	–	·	·
Cc1ccc2nc(N3C(=O)C(O)=C(C(=O)c4ccc(C)o4)C3c3ccc(O)cc3)sc2c1 (stereo unspecified)	–	–	30	–	·	–	21	–
COc1cc(NC(=O)c2cc(S(=O)(=O)N3CCCCC3)c[nH]2)cc(OC)c1	–	–	17.6	–	–	–	–	–
CC(=O)C1=C(O)C(=O)N(c2ccc(Br)cc2)C1c1ccc(Br)cc1 (stereo unspecified)	–	–	24	–	–	–	23	–
CCC(=O)Nc1ccccc1C(=O)C(=O)Nc1ccccc1	–	–	–	–	–	–	·	·
Cc1ccc2c(c1)C(=O)C(=O)N2CCCOc1ccccc1	–	–	–	–	–	–	·	·
CC(/C=C1\SC(=S)N(CCCC(=O)Nc2ccc(C(=O)O)cc2)C1=O)=C\c1ccccc1	–	–	19.0	–	–	–	–	–
CCC(=O)c1ccc(OCC(=O)Nc2nc(-c3cccnc3)cs2)cc1	–	–	17.9	–	–	–	29.0	–
COc1cccc(CN2CCNC(=O)C2CC(=O)N(C)C2CCOCC2)c1OC (stereo unspecified)	–	–	–	–	–	–	·	·
CC1(C)CC(=O)C2=C(C1)N=C1c3ccccc3C(=O)C1C2c1ccc(Cl)cc1 (stereo unspecified)	–	–	–	–	–	–	·	·
CCCn1c(N)c(C(=O)CSc2nc(C)nc3sc(C)c(C)c23)c(=O)[nH]c1=O	–	–	22	–	–	–	–	–
COc1ccc(NC(=O)N2CCCC2C(=O)Nc2ccc(C)cc2C)cc1 (stereo unspecified)	–	–	–	–	–	–	·	·
COC(=O)N1C(=O)[C@](c2ccsc2)(C(C)C)N1C(=O)OC	–	–	–	–	–	–	·	·
Cc1cc(=O)n2nc(N3CCC(C(=O)N4CCN(c5ccccc5)CC4)CC3)sc2n1	–	–	–	–	–	–	·	·
